Dicer inh: inhibitors of Dicer pre-microRNA processing, primary screen, biochemical, cat-ELCCA, chemiluminescence; Endoribonuclease Dicer (Homo sapiens), Q9UPY3; cat-ELCCA pre-miR-21 Dicer processing; active compounds read high; z-score at 25 µM; 6% of 47,000 active; AID 1347074, 2019; in the data active means z-score above about 3, passing the limit was not always enough;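 further: plate controls were vehicle for no effect and no enzyme for full effect; higher signal means more uncleaved substrate so more Dicer inhibition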
Numbers without * were called inactive. Many of the other results were omitted from the sample, so hits are more common in it than they were.

SMILES	Dicer inh
Fc1ccc(C2=CSC3=NCCN23)cc1F	-1.37
COCc1cc(=O)[nH]c(/N=C(\N)Nc2ccc(Cl)cc2Cl)n1	0.22
COC(=O)c1c(N)sc2c1CCc1ccccc1-2	-5.41
CC(=O)c1cnn(-c2c(Cl)cc(Cl)cc2Cl)c1C	-0.42
CCCCOC(=O)/C=N/Nc1ccccc1	0.46
CCOc1ccc(C(Nc2cc(C)ccn2)c2ccc3cccnc3c2O)cc1OC (stereo not drawn)	5.23*
Oc1ccccc1Nc1nc(NCc2ccco2)c2ccccc2n1	3.11*
Cc1ccc(CSc2cc3c(cc2[N+](=O)[O-])C(=O)NC3=O)cc1	0.14
O=C(OCc1ccc(Cl)cc1)c1cnc(NNC(=O)C(F)(F)F)nc1C(F)(F)F	3.4*
Cc1ccc(CNCc2ccc3c(c2)OCO3)cc1	0.29
CC(C)(C)c1ccc(-n2c(SCc3ccc(Cl)cc3)n[nH]c2=O)cc1	-0.8
O=C(c1cccs1)C(O)c1cccs1 (stereo not drawn)	-0.15
Cc1nn2c(N)cc(-c3ccccc3)nc2c1-c1ccccc1	3.76*
CC(C)(C)OC(=O)NCC(=O)NNC(=S)NC1CC1	0.65
COc1ccc(Oc2ccc(C(F)(F)F)cc2NS(=O)(=O)c2cccs2)cc1	0.02
Brc1ccc(-c2csc(Nc3ccncc3)n2)cc1	31.9
CC(=O)c1ccc(N2CCN(S(=O)(=O)c3ccc(S(=O)(=O)c4ccccc4)s3)CC2)cc1	-0.13
CC(C)(C)NC(=O)CSc1nnc(NC(=O)Cn2c(=O)oc3ccccc32)s1	1.62
C#CCN1C(=O)C(=O)c2cc(Br)ccc21	4.34*
O=C(Cn1c(=O)sc2ccccc21)Nc1nnc(SCC(=O)c2ccccc2)s1	2.91
Cc1cc(C)c(Nc2nc3cc(Br)cc(C)c3s2)c(C)c1	3.77*
COC(=O)c1c(N)oc2c(-c3ccc(C)cc3)c3c(C(=O)OC)c(N)oc3cc12	3.8*
FC(F)(F)c1oc(-c2ccc(Cl)cc2)cc1-c1nc(-c2ccc(Cl)cc2)no1	-0.38
CC(C)(C)c1ccc(-c2nc(NC(=O)CSc3ncn[nH]3)ns2)cc1	7.07*
CC1=NN(c2ccccc2)C(=O)C1C1C(=O)N(c2ccccc2)N=C1C (stereo not drawn)	-5.18
SMILES	Dicer inh
O=C(CC1SC(=Nc2ccc(O)cc2)NC1=O)Nc1ccc(Br)cc1 (stereo not drawn)	3.78*
O=C(Nc1ccc(F)cc1)N1CCN(c2ccccc2F)CC1	0.41
CC(=O)Oc1ccc(C2C3=C(Nc4c2c(=O)[nH]c(=O)n4C)c2ccccc2C3=O)cc1 (stereo not drawn)	1.41
N#Cc1ccc(C(O)COc2ncnc3cc(Cl)ccc23)cc1 (stereo not drawn)	0.11
O=C(CC1(O)C(=O)Nc2ccc(Br)cc21)c1cccs1 (stereo not drawn)	-1.85
CNc1ncnc(NNC(=O)Nc2cccc(Cl)c2)c1[N+](=O)[O-]	1.57
O=[N+]([O-])c1ccc(CSc2cccs2)cc1	-2.71
O=c1[nH]ncn2c1c(-c1ccccc1)c1cc([N+](=O)[O-])ccc12	-1.41
COc1ccc(-c2nc3n(n2)C(c2cc(OC)ccc2OC)C2=C(CC(C)(C)CC2=O)N3)cc1 (stereo not drawn)	-0.93
C=C(c1ccccc1)c1ccc(N(C)C)cc1	0.49
O=C(O)COCC(=O)Nc1nc(SCc2ccc(Cl)cc2)n[nH]1	0.33
Cc1cc(=O)[nH]c(SCc2cn3c(C)cccc3n2)n1	4.77*
Cc1ccccc1NC(=S)N1CC(C)OC(C)C1 (stereo not drawn)	-1.1
COc1ccc(CN2COc3ccc(F)cc3C2)cc1	0.47
Cn1c(=O)c2c(nc(N/N=C/c3ccccc3)n2Cc2ccccc2)n(C)c1=O	1.18
N#Cc1c(C(F)(F)F)cc(-c2cccs2)nc1Sc1ccccc1NC(=O)Nc1ccccc1	-0.87
CCCCc1ccc(NC(=O)NC2CCN(c3nccc(C(F)(F)F)n3)CC2)c(C)c1	2.06
Cc1ccc(C2Nn3c(nnc3-c3ccccc3)SC2C(=O)N2CCOCC2)cc1 (stereo not drawn)	-0.66
Cc1ccc(S(=O)(=O)Nc2ccc(-c3cn4cccc(C)c4n3)cc2)cc1	1.69
Cn1nc(C(F)(F)F)c(-c2ccccc2)c1N1C(=O)CSCC1=O	0.59
CC(C)OC(=O)c1cccc(C(=O)OC(C)C)n1	1.66
CCOC(=O)C1=C[C@]2(CC)CCCN3CCc4c(n1c1ccccc41)[C@@H]32	-0.77
CCOc1ccc(/C=C/c2nc(-c3ccc(Cl)cc3)no2)cc1OCC	3.09*
COc1ccccc1OCc1nc(-c2ccc(Cl)cc2)no1	0.24
O=C(CSc1ncc(Sc2ncccn2)c(-c2ccc(Cl)cc2)n1)c1ccc(Cl)cc1	-1.2
SMILES	Dicer inh
COC(=O)C(Cc1c[nH]c2ccccc12)NS(=O)(=O)c1ccccc1C(F)(F)F (stereo not drawn)	-0.14
COc1ccc(C2Oc3c(OC)cccc3C3CC(c4ccccc4O)=NN32)cc1 (stereo not drawn)	1.41
CC(=O)Nc1cc(N2CC(C)CC(C)C2)c(F)cc1[N+](=O)[O-] (stereo not drawn)	28.1*
Cc1cc(=O)c2cc(Cl)ccc2s1	0.85
CC12N=NCC1C(=O)N(c1cccc(Cl)c1)C2=O (stereo not drawn)	0.44
CCCc1c(C)nc(-c2cccc(C)c2)[nH]c1=O	-0.13
O=S(=O)(c1ccccc1)c1ccc(S(=O)(=O)N2CCOCC2)s1	-0.55
CCCc1cc(=O)n2[nH]c(C(F)(F)F)c(-c3ccc(Br)cc3)c2n1	0.89
Oc1ccccc1C1=NN2C(C1)c1cc(Cl)ccc1OC2c1ccncc1 (stereo not drawn)	2.58
FC(F)(F)c1ccnc(NCc2ccc(Cl)cc2)n1	-0.53
COc1ccc2cc(C(=O)c3cc4ccc(OC)cc4oc3=O)c(=O)oc2c1	-1.09
O=C(CSc1nnc2sc3ccccc3n12)c1ccc(Cl)cc1	0.1
O=C(NCC1CC1)Nc1csc(Cc2c(Cl)cccc2Cl)n1	-0.87
CC12CN3CC(C)(CN(C1)C3c1cccc(Br)c1)C2=O (stereo not drawn)	-1.08
FC(F)(F)C1CCN(c2nc3c(Cl)cc(Cl)cc3s2)CC1	1.08
FC(F)(F)c1cccc(-c2ccc(-c3cccc(C(F)(F)F)c3)o2)c1	0.75
CC(C)(C)c1ccc(OCc2ccc(C(=O)O)cc2)cc1	-1.34
COc1ccc2nc3c(nc2c1)CCCC3	-2.69
CCCCC1(CO)C(=O)N(c2ccccc2)N(c2ccccc2)C1=O	6.12*
COc1ccc(OC)c(S(=O)(=O)c2ccc(Cl)cc2[N+](=O)[O-])c1	4.21*
Cc1ccc(O)c(-c2ccnc3cc(-c4ccccc4)nn23)c1	1.11
CCOC(=O)Cc1csc(NC(=O)CSc2nnc(C)s2)n1	0.76
CSc1ccc(-c2ncnn2-c2cccc(Cl)c2)cc1	0.28
